Sampled rows, rich in hits. Any-hit rate of the full collection: about 22%.
Pf growth 96h: inhibits malaria parasite growth, 96 h | actives 6.9% (n = 320,000) | Potency, µM (series often up to 28.7 µM), without a hit: at the top dose activity change, negative = inhibition, usual class: inhibitors | P. falciparum luciferase reporter growth, 96 h; also: potency is read from the fitted curve at half-maximal effect; % is scaled to controls: 0 for no effect and ±100 for the full control effect
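Parasite growth measured via integrated firefly luciferase reporter in P. falciparum. Infected erythrocytes at 2% hematocrit, 0.05% parasitemia final were treated 96 hours at 37 C under 5% CO2, and luminescence was read.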
LmPK inhibitor: LmPK (Leishmania mexicana) enzyme inhibition. Potency, µM (titrated, usually from 57.5 µM), inactives show at the top dose activity change, negative = inhibition, most hits filed as inhibitors. Q27686. AID 1721. purified LmPK, Kinase-Glo ATP luminescence, 1 h. actives 0.37% (n = 290,000); also: potency is read from the fitted curve at half-maximal effect; % is scaled to controls: 0 for no effect and ±100 for the full control effect
Target sequence (Q27686 whole entry, looked up): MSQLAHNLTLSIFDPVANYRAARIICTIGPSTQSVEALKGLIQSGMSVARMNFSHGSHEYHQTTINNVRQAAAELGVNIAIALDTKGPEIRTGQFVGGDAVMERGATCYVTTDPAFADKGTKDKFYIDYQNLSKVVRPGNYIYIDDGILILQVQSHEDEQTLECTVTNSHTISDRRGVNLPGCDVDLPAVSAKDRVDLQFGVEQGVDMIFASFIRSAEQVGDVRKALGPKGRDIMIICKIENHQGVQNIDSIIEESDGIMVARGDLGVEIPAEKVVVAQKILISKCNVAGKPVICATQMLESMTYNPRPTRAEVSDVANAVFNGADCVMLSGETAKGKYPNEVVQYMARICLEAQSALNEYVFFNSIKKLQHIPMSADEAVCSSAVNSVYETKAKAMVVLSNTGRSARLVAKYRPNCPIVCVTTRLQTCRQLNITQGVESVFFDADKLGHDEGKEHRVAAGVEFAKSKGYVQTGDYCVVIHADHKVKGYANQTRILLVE
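In 50 mM imidazole pH 7.2 with 7 mM MgCl2, LmPK (0.1 nM) turned over PEP (0.5 mM) and ADP (0.1 mM) for 1 h at room temperature. Luciferase read-out of ATP.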
Pf growth 48h: inhibits P. falciparum growth in the first generation, 48 h; Potency, µM (top dose mostly 28.7 µM), for inactives: top-dose activity change, negative = inhibition, usual class: inhibitors; actives 5.9% (n = 310,000); P. falciparum luciferase growth in erythrocytes, 48 h; AID 504832; also: potency is read from the fitted curve at half-maximal effect; % is scaled to controls: 0 for no effect and ±100 for the full control effect
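Firefly luciferase activity from engineered P. falciparum reports growth; inhibitors lower the luminescent signal. Cultures contained 2% hematocrit erythrocytes at 0.1% final parasitemia.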
Cycloheximide cs: counter-screen for Shiga toxin inhibitors: cycloheximide protein synthesis inhibition | cell reporter, cycloheximide protein synthesis inhibition counterscreen | max response, % | actives 12% (n = 300,000); in the data active = max response mostly above about 13%, no sharp cut-off; inactive = mostly below about 14%; also: read at 38.3 µM for the half of the compounds with a filed dose; 0% is about no effect
Shiga inhibitor: Shiga toxin inhibition; Vero cells, Shiga toxin protein synthesis inhibition reporter; inhibition, % at 38.7 µM; actives 9.2% (n = 290,000); AID 2315; in the data active = inhibition mostly above about 28%, no sharp cut-off; inactive = mostly below about 43%; also: 0% is about no effect
An asterisk follows results filed as active; i = inactive; ? = inconclusive; / = not tested or not shown; [ ] = another dose, or the depositor's remark. Unless noted, calls follow the shape of the dose curve; as a rule, active = well fitted inhibition curve with a large enough effect; inconclusive = small, poorly fitted or top-dose-only effect, or another doubt; inactive = no such curve, though single readings can be large or run the other way.

SMILES	Pf growth 96h	LmPK inhibitor	Pf growth 48h	Cycloheximide cs	Shiga inhibitor
CCCc1nc2cc(CC(=O)OC)ccc2o1	49.7%	2.1%	12.3%	21.7*	17.3
CCOc1cc(C2C(C(=O)O)c3cc(OCC)c(OCC)cc3C(=O)N2C)ccc1O (stereo not drawn)	11.7µM*	-2.6%	-6.8%	-3.2	17.1
O=C(CC1SC(=O)NC1=O)Oc1ccc(/C=N/NC(=O)c2ccccc2O)cc1 (stereo not drawn)	0.4%	-8.0%	-1.0%	23.2*	36.5*
O=C(N/C(=C/c1cn(-c2ccccc2)nc1-c1ccccc1)C(=O)N1CCOCC1)c1ccc(Cl)cc1Cl	?	0.8%	6.57µM*	-0.8	-1.7
CC(C)CCNC(=O)[C@H](CSCc1ccccc1)N1Cc2ccccc2C1=O	?	-1.5%	-5.0%	-2.6	-16.0
O=C(C1=C[C@@H](c2coc3ccccc3c2=O)C[C@@H](OCc2ccc(CO)cc2)O1)N1CCN(Cc2ccc3c(c2)OCO3)CC1	?	3.7%	?	5.1	10.6
CSc1ccccc1OCc1cc(C(=O)NCc2cccc(C)n2)no1	4.15µM*	-10.4%	-9.2%	80.2*	99.5*
COc1ccccc1NC(=O)N1CCN(CCc2ccccc2)CC1	-3.6%	3.2%	4.15µM*	1.5	2.5
CCCCCCOc1ccc(C(=N)N(CCCC)CCCC)c2ccccc12	8.49µM*	/	12µM*	/	/
CC[C@H](C)[C@H](NC(=O)[C@H](C)NC(=O)[C@@H](N)C(C)C)C(=O)N[C@H](C(=O)N[C@H](C(=O)N[C@@H](CC(C)C)C(=O)N[C@H](C(=O)N[C@@H](CCCCN)C(=O)O)C(C)C)C(C)C)[C@@H](C)O	/	/	/	-2.4	-6.3
CCC(C(=O)NC1CCCC1)N(C(=O)Cn1nnc(-c2ccc(C)o2)n1)C(C)(C)C (stereo not drawn)	2.33µM*	2.0%	?	1.3	-8.1
CN(c1cccc(Cl)c1)S(=O)(=O)c1cccc(C(=O)NC2=NCCS2)c1	?	1.8%	?	-1.6	-7.3
Cc1ccc(NC(=S)NNC(=S)Nc2cccc(C(F)(F)F)c2)cc1	?	-8.9%	?	-2.4	22.9
O=C(CSc1ccccn1)c1ccc2c(c1)OCO2	7.2%	?	154.5%	37.2*	38.9*
O=C(NCc1ccco1)C(c1ccco1)N(CCc1ccccc1)C(=O)Cn1nnc2ccccc21 (stereo not drawn)	2.33µM*	7.3%	?	7.4	17.9
N#C/C(=C\c1cccnc1)c1ccccn1	?	-2.0%	4.0%	10.8*	25.0
Fc1ccc(-c2nnc(CSc3nnc(-c4cccs4)o3)o2)cc1	65.4%	0.5%	/	9.6	27.8
O=C(CN(C(=O)c1csnn1)c1ccccc1F)NCc1ccc2c(c1)OCO2	?	-7.8%	4.0%	-4.4	-5.3
COC(=O)c1ccccc1NC(=O)Nc1ccc(C)cn1	-3.1%[5.75 µM]	-1.2%	56.0%	6.6	8.3
COc1ccccc1C(=O)NCC(=O)OCC(=O)c1ccc2c(c1)-c1ccccc1C2	28.1%	0.9%	1.2%	6.6	-3.9
COC(=O)c1cc2c(cc1N)OCCO2	3.9%	-15.9%	29.9%	25.4*	25.8
CN1CCN(S(=O)(=O)c2ccc(SCCOc3ccccc3)nc2)CC1	?	-4.5%	-9.6%	-0.8	-0.7
COc1cc([C@@H]2Oc3cc(C4Oc5cc(O)cc(O)c5C(=O)[C@H]4O)ccc3O[C@H]2CO)ccc1O (stereo partly drawn)	13.1µM*	/	10.4µM*	/	/
CCSc1nnc(NC(=O)c2ccccc2)s1	170.5%	-12.7%	88.3%	36.9*	76.3*
C/C(=N/Nc1nc(-c2ccccc2F)nc2ccccc12)c1ccccc1O	?	8.1%	?	-1.1	-3.0
SMILES	Pf growth 96h	LmPK inhibitor	Pf growth 48h	Cycloheximide cs	Shiga inhibitor
COC(=O)c1sccc1NC(=O)C1CCCCC1C(=O)O (stereo not drawn)	?	-1.2%	36.6%	1.0	-4.8
O=C(NC(=S)Nc1ccccc1Br)c1ccco1	?	-4.3%	-6.4%	53.9*	98.5*
O=C(N/N=C1\CC2CC=CC12)c1ccccc1Cl (stereo not drawn)	13.9%	1.5%	-15.1%	21.1*	85.5*
CCc1nn(C(C)C(=O)NCc2ccc(Cl)cc2)c(=O)c2cc3occc3n12 (stereo not drawn)	?	0.8%	41.3%	12.3*	10.6
O=C(COC(=O)c1ccco1)Nc1nc2ccc([N+](=O)[O-])cc2s1	5.6%	3.2%	21.6%	19.0	2.3
Cn1nc(C(=O)OCc2ccc(Br)cc2F)c2ccccc2c1=O	29.9%	1.9%	-2.9%	-4.2	-3.2
CCN(CC(=O)NCc1cccs1)C(=O)C(c1ccccc1)c1ccccc1	-12.4%	6.8%	-7.6%	-3.3	-13.9
O=C(COc1ncnc2ccccc12)c1ccc2c(c1)OCCO2	414.4%	1.8%	183.3%	55.3*	132.4*
CCN1CCN(c2cc(C)c3cc(NC(=O)CCC(=O)N4CCN(c5ccccc5OC)CC4)ccc3n2)CC1	88.3%	-1.4%	?	17.2*	3.7
COC(=O)C(Cc1ccc(OC(=O)c2ccc(C)cc2)cc1)N1Cc2ccccc2C1=O (stereo not drawn)	53.2%	0.3%	57.4%	57.1*	89.4*
CCN(CC(=O)Nc1ccc(NC(C)=O)cc1)C(=O)c1cc2c(s1)CCCCC2	-19.7%	/	0.5%	/	/
O=C(Cc1ccc([N+](=O)[O-])cc1)N1CCCc2ccccc21	?	4.2%	?	21.2	31.3
COc1ccc(CCNC(=O)c2cc3c(=O)n4ccccc4nc3n(C3CCCCC3)c2=N)cc1	4.15µM*	-4.7%	?	-16.4	-6.9
O=C(COC(=O)CNS(=O)(=O)/C=C/c1ccccc1)Nc1cc(S(=O)(=O)N2CCCCC2)ccc1Cl	-18.8%	1.6%	-5.8%	-2.4	-8.5
CCCCCCSc1cccc(-c2nc3ccc(Cl)cn3c2NCc2ccccc2)c1	?	/	7.38µM*	/	/
Cc1ccc(NC(=O)CSc2nc(O)c(Cc3ccccc3)c(=O)n2-c2ccccc2)cc1	?	3.2%	14.2%	1.1	22.2
Cc1ccc(-c2nn(-c3cccc(F)c3)cc2CNCc2cccnc2)o1	26.2%	1.1%	?	10.1*	26.9
CCCN(CCC)C(=O)[C@@H](CCC(=O)O)NC(=O)c1ccccc1	-12.1%	/	0.2%	/	/
O=C(NCC1CCCO1)C(c1ccncc1)N(Cc1cccs1)C(=O)Cn1nnc(-c2ccc(F)cc2)n1 (stereo not drawn)	?	-7.0%	0.8%	-2.6	-9.1
COc1cc(OC)cc(C(=O)N(CCCN2C(=O)c3cccc4cccc(c34)C2=O)c2cccc(OC)c2)c1	-99.3%	-1.2%	9.28µM*	6.7	1.0
O=C1CC2(CCCC2)CC(=O)N1c1ccccc1	11.7µM*	0.9%	?	6.3	2.4
COc1ccc(C(=O)Cc2cc3ccccc3oc2=O)cc1	5.1%	-1.0%	88.9%	28.4*	61.1*
O=C(CN1CCc2ccccc2C1)Nc1cc(S(=O)(=O)N2CCOCC2)ccc1N1CCOCC1	13.1µM*	1.9%	?	-1.3	6.4
O=C(NCc1ccccn1)c1cccs1	13.3%	0.7%	18.5%	2.3	12.3
O=C(Nc1ccccc1O)c1cc2cc(Br)ccc2oc1=O	5.3%	0.4%	-4.8%	28.0*	114.3*
COc1cc(NC(=O)Nc2ccccc2OC)c(OC)cc1NC(=O)CN1CCCCC1	-22.8%	2.2%	6.57µM*	-4.5	-8.6
CC1CCN(CCCCOc2ccccc2-c2ccccc2)CC1	81.8%	-9.3%	10.4µM*	-4.0	7.7
O=C(N/N=C/c1ccc(O)cc1)c1cncc(Br)c1	?	-9.5%	5.2%	10.8	20.8

Screening data (PubChem)
